Most compounds without a hit are left out; they make up all but 19% or so of the library.
DT40 TDP1 CPT: qHTS for Inhibitors of human tyrosyl-DNA phosphodiesterase 1 (TDP1): qHTS in cells in presence of CPT; chicken DT40 Tdp1-/-;hTDP1 cells + 20 nM CPT, ATP luminescence, 48 h; AID 686979, 2013; actives 12% (n = 420,000); Potency, µM (titrated, usually from 46.2 µM), for inactives: at the highest dose activity change, negative = growth inhibition, usual class: inhibitors; note: potency is the fitted concentration of half-maximal effect; nearly all actives have a fitted effect of over 55% in size
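Chicken DT40 Tdp1-/- cells complemented with human TDP1, 400 cells/well, exposed to compounds plus 20 nM camptothecin for at least 48 h at 37 C; viability read as ATP content by CellTiter-Glo luminescence.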
HT1080 IDH1KD tx: qHTS for induction of synthetic lethality in tumor cells producing 2HG: qHTS for the HT-1080-IDH1KD cell line | HT-1080 IDH1 knockdown viability, ATP luminescence, 48 h | Potency, µM (doses to about 46.1 µM), for the others: top-dose activity, negative = toxicity, actives largely listed as cytotoxic | actives 2% (n = 360,000) | AID 686971, 2013;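 note: potency is the fitted concentration of half-maximal effect; 0% = DMSO wells and -100% = cell-free medium wells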
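% activity derives from luminescence (CellTiter-Glo), normalised to DMSO and no-cell wells. HT-1080-IDH1KD cells, 750/well, had 48 h compound exposure at 37 °C.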
HT1080NT lethal: qHTS for induction of synthetic lethality in tumor cells producing 2HG: qHTS for the HT-1080-NT fibrosarcoma cell line | Potency, µM (doses to about 46.1 µM), for inactives: at the top dose activity, negative = less viability, actives largely listed as cytotoxic | AID 686970, 2013 | HT-1080-NT fibrosarcoma viability, CellTiter-Glo ATP luminescence, 48 h | actives 1.6% (n = 360,000);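 note: NT is the 2HG producing partner of a matched IDH1 knockdown line; potency is the fitted concentration of half-maximal effect; 0% = DMSO-treated cells and -100% = media-only wells without cells; nearly all actives have a fitted effect of over 55% in size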
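Luminescent CellTiter-Glo readout after 48 hours of compound exposure at 37 degrees C defined viability of HT-1080-NT cells. Activity was normalized to DMSO wells and cell-free media wells; concentration-response curves were fitted and assigned curve classes.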
IL-1B inflam inh: qHTS for Inhibitors of Inflammasome Signaling: IL-1-beta AlphaLISA Primary Screen. THP-1 LPS/ATP IL-1B secretion, AlphaLISA, 16 h; stronger effect = lower value. activity change, % at 57.5 µM. actives 4.7% (n = 360,000); in the data active = activity change below about -50%; inconclusive = mostly about -30% to -49%
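THP-1 cells pretreated 1 hr with compounds (up to 57.5 uM final), then stimulated with LPS (250 ng/mL final) plus ATP (1.25 mM final); secreted IL-1B measured by AlphaLISA after 16 hr, decreased signal indicating inhibition.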
DT40 TDP1 no CPT: qHTS for Inhibitors of human tyrosyl-DNA phosphodiesterase 1 (TDP1): qHTS in cells in absence of CPT. Potency, µM (highest dose often 46.2 µM), for inactives: top-dose activity change, negative = growth inhibition, most hits filed as inhibitors. DT40 Tdp1-/- hTDP1 cells, no CPT, ATP luminescence, 48 h. actives 15% (n = 420,000). AID 686978, 2013; note: potency is the fitted concentration of half-maximal effect; nearly all actives have a fitted effect of over 55% in size
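A cellular qHTS used chicken DT40 cells lacking endogenous Tdp1 but carrying stably transfected human TDP1. Compounds were applied without camptothecin, and cell growth kinetics were judged by ATP-dependent luminescence after ≥48 hr.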
* = called active by the depositor; [ ] = dose if it differs, or a comment. Unless noted, calls come from the whole dose curve; as a rule, active = well fitted curve in the direction sought with a large enough effect; inconclusive = small, poorly fitted or top-dose-only effect, or another doubt; inactive = no such curve, though single readings can be large; an effect the other way counts as inactive or inconclusive. Unless noted, % is set by controls: 0 for no effect and ±100 for the full control effect.

COc1ccc(NC(=O)CCc2c(C)nc3cc(-c4cccc(F)c4)nn3c2C)cc1Cl was read as DT40 TDP1 CPT 16µM* and DT40 TDP1 no CPT 13µM*.
`CCOC(=O)c1ccc(CN(Cc2ccccc2)S(=O)(=O)c2ccc(C)cc2)cc1` gave DT40 TDP1 CPT 29µM* and DT40 TDP1 no CPT 16µM*.
O=C(COc1ncnc2ccc(Br)cc12)NC1CCCC1 was read as DT40 TDP1 CPT -15%, HT1080 IDH1KD tx -5%, HT1080NT lethal -3%, IL-1B inflam inh 19 and DT40 TDP1 no CPT 18%.
For CN(C)c1ccc(NC(=O)CSc2nc3ccccc3c(=O)n2C2CCCCC2)cc1 the results were DT40 TDP1 CPT inconclusive, HT1080 IDH1KD tx 0%, HT1080NT lethal -1%, IL-1B inflam inh -51* and DT40 TDP1 no CPT 18µM*.
`COc1ccc(C2CC(C(F)(F)F)n3nc(C(=O)NCc4cn(C)nc4C)c(Cl)c3N2)cc1` (stereo not drawn) gave DT40 TDP1 CPT 13µM*, HT1080 IDH1KD tx -14%, HT1080NT lethal -27%, IL-1B inflam inh -20 and DT40 TDP1 no CPT 10µM*.
`Cc1ccc(C(C(=O)NC2CCCCC2)N(CC2CCCO2)C(=O)CCCC(=O)Nc2ccccn2)cc1` (stereo not drawn) gave DT40 TDP1 CPT inconclusive, HT1080 IDH1KD tx -18%, HT1080NT lethal 2%, IL-1B inflam inh 8 and DT40 TDP1 no CPT inconclusive.
For CN(C)c1nnnn1-c1ccccc1Oc1ncc(C(F)(F)F)cc1Cl the results were DT40 TDP1 CPT 15%, HT1080 IDH1KD tx 13%, HT1080NT lethal 11%, IL-1B inflam inh 7 and DT40 TDP1 no CPT -17%.
For Cc1nn(C)c(C)c1C1C(C#N)=C(N)Oc2n[nH]c(C)c21 (stereo not drawn) the results were DT40 TDP1 CPT 7%, HT1080 IDH1KD tx 13%, HT1080NT lethal 3%, IL-1B inflam inh 0 and DT40 TDP1 no CPT -5%.
Cc1nn(-c2ccccc2)c(C)c1-c1cc(C(=O)N/N=C/c2ccc(O)cc2)[nH]n1 was read as DT40 TDP1 CPT 26µM*, HT1080 IDH1KD tx inconclusive, HT1080NT lethal inconclusive, IL-1B inflam inh -22 and DT40 TDP1 no CPT inconclusive.
For O=C(Nc1ccc(-c2nc3ccccc3o2)cc1)c1ccc(N2CCOCC2)c([N+](=O)[O-])c1 the results were DT40 TDP1 CPT 7.3µM*, HT1080 IDH1KD tx 2%, HT1080NT lethal -23%, IL-1B inflam inh -16 and DT40 TDP1 no CPT 4.6µM*.
CC(C)(C)OC(=O)N1CCN(c2ccc(NC(=O)c3ccco3)cc2)CC1 was read as DT40 TDP1 CPT 18µM*, HT1080 IDH1KD tx 10%, HT1080NT lethal 6%, IL-1B inflam inh -2 and DT40 TDP1 no CPT 16µM*.
Screening COC(=O)c1ccc(Nc2cc(C)nc3ccc(C)cc23)cc1 returned DT40 TDP1 CPT 15µM*, HT1080 IDH1KD tx 23µM*, HT1080NT lethal 21µM*, IL-1B inflam inh -93* and DT40 TDP1 no CPT 21µM*.
For O=C(CNC(=S)N(Cc1ccccc1)Cc1ccccc1F)NCCc1ccccc1 the results were DT40 TDP1 CPT -24%, HT1080 IDH1KD tx inconclusive, HT1080NT lethal inconclusive, IL-1B inflam inh -18 and DT40 TDP1 no CPT inconclusive.
Screening Cc1ccc(S(=O)(=O)N(C)CC(=O)Nc2ccncc2)cc1 returned DT40 TDP1 CPT inconclusive, HT1080 IDH1KD tx -3%, HT1080NT lethal 5%, IL-1B inflam inh 7 and DT40 TDP1 no CPT inconclusive.
Screening Clc1cccc(Cl)c1Cn1ccc(C2CC2)n1 returned DT40 TDP1 CPT 6%, HT1080 IDH1KD tx 7%, HT1080NT lethal 0%, IL-1B inflam inh 29 and DT40 TDP1 no CPT -1%.
COc1cccc(CNCC2CCCO2)c1 (stereo not drawn) was read as DT40 TDP1 CPT -10%, HT1080 IDH1KD tx 4%, HT1080NT lethal -1%, IL-1B inflam inh 0 and DT40 TDP1 no CPT 10%.
`CC(C)c1ccccc1NC(=O)CNCCc1ccc(C(F)(F)F)cc1` gave DT40 TDP1 CPT inconclusive, HT1080 IDH1KD tx -3%, HT1080NT lethal -7%, IL-1B inflam inh -6 and DT40 TDP1 no CPT 26µM*.
For CSc1ccc(OC2(C)CCN(Cc3ccc4c(c3)OCCO4)C2)cc1 (stereo not drawn) the results were DT40 TDP1 CPT 26µM*, HT1080 IDH1KD tx -5%, HT1080NT lethal -25%, IL-1B inflam inh -11 and DT40 TDP1 no CPT inconclusive.
For OCC1(Cc2cccc(F)c2)CCN(Cc2ccc3cccc(F)c3n2)CC1 the results were DT40 TDP1 CPT inconclusive, HT1080 IDH1KD tx inconclusive, HT1080NT lethal inconclusive, IL-1B inflam inh -72* and DT40 TDP1 no CPT inconclusive.
O=C(N/N=C/c1ccc(O)c([N+](=O)[O-])c1)c1ccncc1 was read as DT40 TDP1 CPT -13%, HT1080 IDH1KD tx 1%, HT1080NT lethal -6%, IL-1B inflam inh 7 and DT40 TDP1 no CPT 0%.
`Clc1cccc(-n2ncc3c(NC4CCCCCC4)ncnc32)c1` gave DT40 TDP1 CPT 21µM* and DT40 TDP1 no CPT inconclusive.
For COc1ccc(-c2cc(C(=O)N3CCN(c4ccccc4F)CC3)c3ccccc3n2)c(OC)c1 the results were DT40 TDP1 CPT inconclusive, HT1080 IDH1KD tx -11%, HT1080NT lethal -9%, IL-1B inflam inh -2 and DT40 TDP1 no CPT 18µM*.
`O=C(CC1(O)C(=O)N(CCc2ccccc2)c2ccc(Br)cc21)c1ccc(F)cc1` (stereo not drawn) gave DT40 TDP1 CPT inconclusive and DT40 TDP1 no CPT 16µM*.
`Cc1sc2ncnc(Sc3ccccc3C(=O)Nc3ccccc3Cl)c2c1C` gave DT40 TDP1 CPT 23µM*, HT1080 IDH1KD tx 4%, HT1080NT lethal -3%, IL-1B inflam inh -9 and DT40 TDP1 no CPT 18µM*.
COCOCCn1cc(CN2CCS(=O)(=O)N(Cc3ccc(-c4ccc(OC)cc4)cc3)C(C)C2=O)nn1 (stereo not drawn) was read as DT40 TDP1 CPT 21µM*, HT1080 IDH1KD tx 1%, HT1080NT lethal 0%, IL-1B inflam inh -3 and DT40 TDP1 no CPT 12µM*.
For Clc1ccc(OCCCNCc2ccccc2)c(Br)c1 the results were DT40 TDP1 CPT 15µM*, HT1080 IDH1KD tx inconclusive, HT1080NT lethal inconclusive and DT40 TDP1 no CPT 16µM*.
`Cc1c(CNC2CCCCCC2)c(C(=O)O)c(C)n1Cc1ccc(F)cc1` gave DT40 TDP1 CPT 5% and DT40 TDP1 no CPT -11%.
COc1cc(NC(=O)CN2C(=O)COc3ccc(S(=O)(=O)NC4CCCC4)cc32)cc(OC)c1 was read as DT40 TDP1 CPT -2% and DT40 TDP1 no CPT -19%.

High-throughput results from PubChem.
